High-throughput results from PubChem.
T cruzi growth-1 = T. cruzi intracellular proliferation inhibitors, primary screen, cell-based, beta-gal Tulahuen parasites, NIH3T3 host, luminescence; T. cruzi beta-gal in NIH3T3, GalScreen luminescence, 90 h; actives 5.9% (n = 77,000); inhibition, % at 8.34 µM;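 active = mean inhibition above about 93%, with at least 55% of replicates each passing it, limit read from the data, passing the limit was not always enough; inconclusive = only one of those two conditions holds; inactive = neither condition holds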
Pf Dd2 inh = P. falciparum Dd2 growth inhibitors, primary screen, SYBR Green fluorescence, single dose replicates | 72 h; hits give low values | activity change, % at 10 µM | actives 2.3% (n = 94,000); in the data active = activity change below about -80%; inconclusive = no clear call, values can overlap the other calls
C diff growth = C. difficile growth inhibitors, primary screen, HTS; Clostridium difficile clinical isolate growth, OD600, 24 h; hits give low values; growth activity, negative = inhibition, % at 16 µg/mL (by protocol); actives 0.25% (n = 86,000); AID 1259249, 2017;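 active = mean growth activity at or below -80% and every replicate also at or below -80%; inconclusive = mean at or below -80% but some replicate above -80%; inactive = mean growth activity above -80%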;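 note: 0% = DMSO wells and -100% = levofloxacin 16 µg/mL wells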
T cruzi growth-2 = T. cruzi intracellular proliferation inhibitors, confirmation, cell-based, NIH3T3 host, beta-gal parasite, luminescence, cherry-pick; shares compounds with T cruzi growth-1; T. cruzi beta-gal in NIH3T3, GalScreen luminescence, 90 h; inhibition, % at 8.35 µM; actives 72% (n = 5,600); AID 651739, 2012;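 active = mean replicate inhibition above about 95% and at least 55% of replicates individually reaching it, limit read from the data; inconclusive = only one of the two criteria is met; inactive = neither criterion is met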
T cruzi growth-3 = inhibitors of intracellular T. cruzi replication, confirmation, NIH3T3 host cells, beta-gal parasites, cherry-pick, set 2; shares compounds with T cruzi growth-1; T. cruzi beta-gal in NIH3T3, GalScreen luminescence, 90 h; inhibition, % at 2.09 µM; actives 21% (n = 5,600); AID 651740, 2012;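 active = mean inhibition above about 95%, with at least 55% of replicates also reaching it, limit read from the data; inconclusive = meets just one of the two conditions; inactive = meets neither condition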;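 note: plate controls were neutral control median for no effect and positive control median for full effect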
3T3 cytotox = cytotoxicity in mouse NIH/3T3 fibroblasts, confirmation, cytotoxicity control for T. cruzi proliferation inhibitor project, cell-based, cherry-pick, single point; shares compounds with T cruzi growth-1; NIH/3T3 viability, CellTiter-Glo ATP luminescence, 90 h; cytotoxicity (signal decrease), % at 8.35 µM; actives 14% (n = 5,600); AID 651742, 2012;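 active = mean signal decrease across replicates above about 35% based on untreated-well scatter, with enough replicates individually passing, limit read from the data; inconclusive = no rule stated though some were filed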;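 note: 0% = median of neutral control wells and 100% = median of positive control wells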
3T3 cytotox 2 = NIH/3T3 fibroblast cytotoxicity, confirmation, cytotoxicity control, cell-based, cherry-pick, single point, set 2 | shares compounds with T cruzi growth-1 | NIH/3T3 viability, CellTiter-Glo ATP luminescence, 90 h | inhibition, % at 24.9 µM | actives 56% (n = 5,600);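 active = mean loss of cell viability signal at or above a set limit, and enough replicates individually reaching it; inconclusive = meets only the mean limit or only the replicate share; inactive = meets neither condition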;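 note: 0% = median of neutral control wells and 100% = median of positive control wells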
Numbers without * were called inactive; ? = inconclusive; · = not tested or not shown; ! = not active in a repeat. Only some compounds are listed: those with a hit (about 6.8% of all), similar ones and a draw of the others.

SMILES	T cruzi growth-1	Pf Dd2 inh	C diff growth	T cruzi growth-2	T cruzi growth-3	3T3 cytotox	3T3 cytotox 2
C[C@@H]1CCCCO[C@H](CN(C)C(=O)Nc2ccccc2)[C@@H](C)CN([C@@H](C)CO)C(=O)c2cc(NC(=O)CCCN(C)C)ccc2O1	32	-10	-2	·	·	·	·
COc1ccc2c3c(n(C)c2c1)[C@@H](CO)NCC31CCN(C(=O)c2ccccc2)CC1	·	-61	3	·	·	·	·
C[C@H](CO)N1C[C@H](C)[C@@H](CN(C)Cc2ccc(Oc3ccccc3)cc2)Oc2c(NC(=O)C3CCCCC3)cccc2C1=O	?	-35	·	104*	89	-28	104*
C/C=C/c1ccc([C@H]2[C@@H](CO)N3CCCCN(C(=O)Nc4ccc(OC)cc4)C[C@H]23)cc1	?	-17	3	85	10	-1	90*
COc1ccc(S(=O)(=O)N(C)C[C@@H]2OCc3ccccc3-c3c(n(C)c4ccccc34)C(=O)N([C@@H](C)CO)C[C@H]2C)cc1	61	-57	·	·	·	·	·
COc1ccccc1CN1CC[C@@H]2[C@H]1c1cc(-c3ccc(C(=O)N(C)C)cc3)ccc1N[C@@H]2CO	58	-57	-13	·	·	·	·
C[C@@H]1CN([C@H](C)CO)S(=O)(=O)c2ccc(C#Cc3ccc(F)cc3)cc2O[C@@H]1CN(C)C(=O)NC1CCCC1	114*	-50	16	?	85	14	104*
COc1ccc(NC(=O)Nc2ccc3c(c2)C(=O)N([C@@H](C)CO)C[C@@H](C)[C@@H](CN(C)S(=O)(=O)c2ccccc2)OCCCC[C@H](C)O3)cc1	11	0	0	·	·	·	·
C[C@@H]1CN([C@H](C)CO)C(=O)Cc2cc(NS(=O)(=O)c3ccc(F)cc3)ccc2O[C@H]1CN(C)C(=O)Nc1ccccc1	-3	25	-1	·	·	·	·
C/C=C/c1ccc([C@H]2[C@@H](CO)N(C(=O)CN(C)C)C23CN(C(=O)C2CCC2)C3)cc1	·	-23	-3	·	·	·	·
Cc1noc(C)c1S(=O)(=O)Nc1ccc2c(c1)C(=O)N([C@H](C)CO)C[C@@H](C)[C@H](CN(C)S(=O)(=O)c1cccs1)OCCCC[C@H](C)O2	58	-47	·	·	·	·	·
COc1ccc(NC(=O)N2CCCCN3[C@H](C2)[C@H](c2ccc(C4=CCCCC4)cc2)[C@@H]3CO)cc1	110*	4	26	114*	42	7	94*
O=C(N[C@H]1C=C[C@@H](CC(=O)N2CCOCC2)O[C@@H]1CO)c1ccc2c(c1)OCO2	-16	7	3	·	·	·	·
C[C@H]1CN([C@@H](C)CO)C(=O)c2cccc(NC(=O)Nc3ccc4c(c3)OCO4)c2O[C@@H]1CN(C)S(=O)(=O)c1cccs1	53	-9	·	·	·	·	·
CN(C)C(=O)c1cccc(-c2ccc3c(c2)[C@@H]2[C@@H](CCN2S(=O)(=O)c2ccccc2)[C@H](CO)N3)c1	112*	-11	-2	97*	80	23	23
N#C[C@H]1[C@@H](c2ccc(C#CC3(O)CCCC3)cc2)[C@H](CO)N1C(=O)C1CCC1	99*	-24	5	104*	88	-3	69*
C[C@@H]1CCCCO[C@@H](CN(C)Cc2ccc(C(F)(F)F)cc2)[C@H](C)CN([C@H](C)CO)C(=O)c2cc(NC(=O)c3ccncc3)ccc2O1	109*	-72	-1	103*	56	13	103*
Cc1ccc(S(=O)(=O)N[C@@H]2CC[C@@H](CCNC(=O)C3CCOCC3)O[C@H]2CO)cc1	-3	-3	-1	·	·	·	·
COCC(=O)N(C)C[C@H]1Oc2cc(-c3cccnc3)ccc2S(=O)(=O)N([C@@H](C)CO)C[C@@H]1C	3	2	-5	·	·	·	·
COc1ccc(S(=O)(=O)Nc2ccc3c(c2)C(=O)N([C@@H](C)CO)C[C@@H](C)[C@H](CN(C)Cc2ccc(Cl)c(Cl)c2)O3)cc1	121*	-22	10	96*	68	40*	105*
Cn1cnc(S(=O)(=O)N2CCCCN3[C@@H](CO)[C@@H](c4ccc(-c5ccccc5)cc4)[C@@H]3C2)c1	114*	24	-3	5	-12	-15	40*
COCC(=O)N1[C@H](C#N)[C@@H](c2ccc(C#Cc3ccccc3F)cc2)[C@H]1CO	101*	-11	7	98*	34	-1	2
CC(C)NC(=O)Nc1ccc2c(c1)C(=O)N([C@H](C)CO)C[C@@H](C)[C@@H](CN(C)S(=O)(=O)c1ccc(Cl)cc1)OCCCC[C@@H](C)O2	98*	-65	7	96*	13	3	24*
COc1ccc(S(=O)(=O)Nc2ccc3c(c2)CC(=O)N([C@@H](C)CO)C[C@H](C)[C@H](CN(C)C(=O)Nc2cccc4ccccc24)O3)cc1	-31	-24	-6	·	·	·	·
Cc1ccc(-c2ccc([C@@H]3[C@H](CO)N4CCCCN(C(=O)c5ccncc5)C[C@@H]34)cc2)cc1	44	3	11	·	·	·	·
SMILES	T cruzi growth-1	Pf Dd2 inh	C diff growth	T cruzi growth-2	T cruzi growth-3	3T3 cytotox	3T3 cytotox 2
Cc1ccc(S(=O)(=O)N(C)C[C@@H]2Oc3ccc(NS(=O)(=O)c4ccc(Cl)cc4)cc3CC(=O)N([C@H](C)CO)C[C@H]2C)cc1	25	-39	5	·	·	·	·
COc1cccc(C#Cc2ccc([C@@H]3[C@@H](C#N)N(C(=O)C4CCCC4)[C@H]3CO)cc2)c1	·	-70	36	·	·	·	·
C[C@H](CO)N1C[C@H](C)[C@@H](CN(C)C(=O)Nc2ccc(C(F)(F)F)cc2)Oc2ccc(NC(=O)Nc3ccc4c(c3)OCO4)cc2CC1=O	30	-23	10	·	·	·	·
C[C@@H]1CN([C@H](C)CO)C(=O)c2cc(NC(=O)Nc3ccc(F)cc3)ccc2O[C@@H](C)CCCCO[C@@H]1CN(C)Cc1ccc2c(c1)OCO2	88	?	24	·	·	·	·
C[C@H](CO)N1C[C@H](C)[C@H](CN(C)S(=O)(=O)c2ccc(F)cc2)Oc2cc(C3=CCCCC3)ccc2S1(=O)=O	118*	-64	18	101*	105*	46*	62*
C[C@@H]1CCCCO[C@H](CN(C)C(=O)Cc2ccccc2)[C@H](C)CN([C@@H](C)CO)C(=O)c2cc(NS(=O)(=O)c3ccc(Cl)cc3)ccc2O1	87	-40	-4	·	·	·	·
C[C@@H]1CN([C@H](C)CO)C(=O)c2cc(NC(=O)Cc3cn(C)c4ccccc34)ccc2O[C@@H]1CN(C)S(=O)(=O)c1cn(C)cn1	18	11	·	·	·	·	·
C/C=C/c1ccc2c(c1)O[C@@H](CN(C)Cc1ccccc1F)[C@@H](C)CN([C@H](C)CO)S2(=O)=O	119*	-6	5	105*	80	0	105*
